Data from the supplement of paper PMC4466140.

Biological target: CaNbp2
Experiment: SPOT peptide array binding signal intensity (averaged, normalized) (arbitrary units (background-subtracted, floor 0; scale differs between SH3 domains)); higher = stronger binding of the SH3 domain to the peptide
Method: (§1)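 GST-tagged SH3 domains from S. cerevisiae (Sc), A. gossypii (Ag), C. albicans (Ca) and S. pombe (Sp) were incubated at 10 ug/ml overnight at 4 C on cellulose SPOT membranes carrying 292 synthetic 15-mer peptides mined from the S. cerevisiae proteome (cysteines replaced by serines). Binding was detected with anti-GST antibody, HRP secondary and chemiluminescence, quantified with Genespotter, and reported as normalized spot intensities averaged over biological replicates.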

Binder	SPOT peptide array binding signal intensity
KRKRRLPVSEDTNTK	255

Biological target: CaRvs167
Experiment: as above
Method: as §1

Binder	SPOT peptide array binding signal intensity
KRKRRLPVSEDTNTK	8.67

Biological target: CaRvs167-3
Experiment: as above
Method: as §1

Binder	SPOT peptide array binding signal intensity
KRKRRLPVSEDTNTK	9.75

Biological target: CaSho1
Experiment: as above
Method: as §1

Binder	SPOT peptide array binding signal intensity
KRKRRLPVSEDTNTK	288

Biological target: CaSla1-D1-D2
Experiment: as above
Method: as §1

Binder	SPOT peptide array binding signal intensity
KRKRRLPVSEDTNTK	8

Biological target: CaSla1-D3
Experiment: as above
Method: as §1

Binder	SPOT peptide array binding signal intensity
KRKRRLPVSEDTNTK	8.75

Biological target: ScAbp1
Experiment: as above
Method: as §1

Binder	SPOT peptide array binding signal intensity
KRKRRLPVSEDTNTK	30

Biological target: ScBbc1
Experiment: as above
Method: as §1

Binder	SPOT peptide array binding signal intensity
KRKRRLPVSEDTNTK	30

Biological target: ScBem1-D1
Experiment: as above
Method: as §1

Binder	SPOT peptide array binding signal intensity
KRKRRLPVSEDTNTK	183

Biological target: ScBzz1-D1
Experiment: as above
Method: as §1

Binder	SPOT peptide array binding signal intensity
KRKRRLPVSEDTNTK	15.5

Biological target: ScBzz1-D2
Experiment: as above
Method: as §1

Binder	SPOT peptide array binding signal intensity
KRKRRLPVSEDTNTK	16.5

Biological target: ScCyk3
Experiment: as above
Method: as §1

Binder	SPOT peptide array binding signal intensity
KRKRRLPVSEDTNTK	143

Biological target: ScFus1
Experiment: as above
Method: as §1

Binder	SPOT peptide array binding signal intensity
KRKRRLPVSEDTNTK	298

Biological target: ScHof1
Experiment: as above
Method: as §1

Binder	SPOT peptide array binding signal intensity
KRKRRLPVSEDTNTK	3.5

Biological target: ScHse1
Experiment: as above
Method: as §1

Binder	SPOT peptide array binding signal intensity
KRKRRLPVSEDTNTK	1340

Biological target: ScLsb1
Experiment: as above
Method: as §1

Binder	SPOT peptide array binding signal intensity
KRKRRLPVSEDTNTK	1.5

Biological target: ScLsb2
Experiment: as above
Method: as §1

Binder	SPOT peptide array binding signal intensity
KRKRRLPVSEDTNTK	11

Biological target: ScLsb3
Experiment: as above
Method: as §1

Binder	SPOT peptide array binding signal intensity
KRKRRLPVSEDTNTK	562

Biological target: ScLsb4
Experiment: as above
Method: as §1

Binder	SPOT peptide array binding signal intensity
KRKRRLPVSEDTNTK	16

Biological target: ScMyo3
Experiment: as above
Method: as §1

Binder	SPOT peptide array binding signal intensity
KRKRRLPVSEDTNTK	5.75

Biological target: ScMyo5
Experiment: as above
Method: as §1

Binder	SPOT peptide array binding signal intensity
KRKRRLPVSEDTNTK	6.75

Biological target: ScNbp2
Experiment: as above
Method: as §1

Binder	SPOT peptide array binding signal intensity
KRKRRLPVSEDTNTK	210

Biological target: ScPex13
Experiment: as above
Method: as §1

Binder	SPOT peptide array binding signal intensity
KRKRRLPVSEDTNTK	0.5

Biological target: ScRvs167
Experiment: as above
Method: as §1

Binder	SPOT peptide array binding signal intensity
KRKRRLPVSEDTNTK	16.3

Biological target: ScSho1
Experiment: as above
Method: as §1

Binder	SPOT peptide array binding signal intensity
KRKRRLPVSEDTNTK	808

Biological target: ScSla1-D1-D2
Experiment: as above
Method: as §1

Binder	SPOT peptide array binding signal intensity
KRKRRLPVSEDTNTK	261

Biological target: ScSla1-D3
Experiment: as above
Method: as §1

Binder	SPOT peptide array binding signal intensity
KRKRRLPVSEDTNTK	103

Biological target: SpAbp1-D1
Experiment: as above
Method: as §1

Binder	SPOT peptide array binding signal intensity
KRKRRLPVSEDTNTK	214

Biological target: SpBbc1
Experiment: as above
Method: as §1

Binder	SPOT peptide array binding signal intensity
KRKRRLPVSEDTNTK	3

Biological target: SpBzz1-D1
Experiment: as above
Method: as §1

Binder	SPOT peptide array binding signal intensity
KRKRRLPVSEDTNTK	40

Biological target: SpBzz1-D2
Experiment: as above
Method: as §1

Binder	SPOT peptide array binding signal intensity
KRKRRLPVSEDTNTK	≤ 0

Biological target: SpCyk3
Experiment: as above
Method: as §1

Binder	SPOT peptide array binding signal intensity
KRKRRLPVSEDTNTK	6.5

Biological target: SpHof1
Experiment: as above
Method: as §1

Binder	SPOT peptide array binding signal intensity
KRKRRLPVSEDTNTK	150

Biological target: SpHof1-2
Experiment: as above
Method: as §1

Binder	SPOT peptide array binding signal intensity
KRKRRLPVSEDTNTK	12

Biological target: SpHof1-3
Experiment: as above
Method: as §1

Binder	SPOT peptide array binding signal intensity
KRKRRLPVSEDTNTK	602

Biological target: SpHse1
Experiment: as above
Method: as §1

Binder	SPOT peptide array binding signal intensity
KRKRRLPVSEDTNTK	391

Biological target: SpLsb1
Experiment: as above
Method: as §1

Binder	SPOT peptide array binding signal intensity
KRKRRLPVSEDTNTK	5.75

Biological target: SpLsb4
Experiment: as above
Method: as §1

Binder	SPOT peptide array binding signal intensity
KRKRRLPVSEDTNTK	268

Biological target: SpMyo1
Experiment: as above
Method: as §1

Binder	SPOT peptide array binding signal intensity
KRKRRLPVSEDTNTK	3.5

Biological target: SpNbp2
Experiment: as above
Method: as §1

Binder	SPOT peptide array binding signal intensity
KRKRRLPVSEDTNTK	331

Biological target: SpPex13
Experiment: as above
Method: as §1

Binder	SPOT peptide array binding signal intensity
KRKRRLPVSEDTNTK	8.5

Biological target: SpRvs167
Experiment: as above
Method: as §1

Binder	SPOT peptide array binding signal intensity
KRKRRLPVSEDTNTK	2.83

Biological target: SpSla1-D1-D2
Experiment: as above
Method: as §1

Binder	SPOT peptide array binding signal intensity
KRKRRLPVSEDTNTK	≤ 0

Biological target: SpSla1-D3
Experiment: as above
Method: as §1

Binder	SPOT peptide array binding signal intensity
KRKRRLPVSEDTNTK	6
